Experimental data from PubChem BioAssay (Tox21).
Values joined by “and” are separate entries in the source; they are usually repeats but may differ in a detail not shown here. Identical values can stand only once. Results filed as inconclusive are left out. Where a call stands in place of a potency, no number is given. More than one record can exist for a structure, and the calls need not agree. Active and inactive are the calls of the source. Unless noted, calls come from the whole dose curve; as a rule, active = well fitted curve in the direction sought with a large enough effect in the repeat runs; inconclusive = weak or mixed curves; inactive = no such curve, though single readings can be large; an effect the other way counts as inactive or inconclusive.

Tests used:
[1] = qHTS assay to identify aromatase inhibitors - cell viability counter screen (AID 743084);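 note: cells stimulated with testosterone during compound exposure; nearly all actives have a fitted effect of over 55% in size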; note: potency is the fitted concentration of half-maximal effect
[2] = molecular target: Aryl hydrocarbon receptor (Homo sapiens) (UniProt P35869); experiment: qHTS assay to identify small molecule that activate the aryl hydrocarbon receptor (AhR) signaling pathway (AID 743085); note: nearly all actives have a fitted effect of over 15% in size; note: potency is the fitted concentration of half-maximal effect;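 for activation: HG2L7.5c1 human HepG2 liver cells with stably integrated DRE-driven firefly reporter; series mostly up to about 70 µM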
How it was run: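 HepG2 cells stably carrying a 20-DRE firefly luciferase reporter (HG2L7.5c1) treated with compound for 24 hr at 37C. Luciferase read by ONE-Glo luminescence, with CellTiter-Fluor viability read first.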

[3] = qHTS assay to identify small molecule that activate the aryl hydrocarbon receptor (AhR) signaling pathway - cell viability counter screen (AID 743086);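 note: HepG2 liver cells carrying the AhR DRE luciferase reporter; series mostly up to about 70 µM; nearly all actives have a fitted effect of over 45% in size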
How it was run: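 HepG2-AhR-luc (HG2L7.5c1) cells, 4000/well, were preincubated 5 h at 37C, exposed to compound in qHTS format for 24 hr at 37C, then given CellTiter-Fluor for 30 min; viability was read as fluorescence in the reporter wells.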

[4] = molecular target: Peroxisome proliferator-activated receptor gamma (Homo sapiens) (UniProt P37231); experiment: qHTS assay to identify small molecule agonists of the peroxisome proliferator-activated receptor gamma (PPARg) signaling pathway (AID 743094; active = well fitted activation curve with a large enough effect in the signal ratio in the repeat runs, not every such curve was filed as active; the % refers to the signal ratio)
How it was run: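 Agonist activity was taken from a beta-lactamase reporter (FRET substrate, 1 h at room temperature) in HEK293H cells carrying a PPARg UAS-bla construct. Compounds in DMSO were incubated 17 h at 37C after a 5 h cell pre-incubation.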

[5] = molecular target: Peroxisome proliferator-activated receptor gamma (Homo sapiens) (UniProt P37231); experiment: qHTS assay to identify small molecule antagonists of the peroxisome proliferator-activated receptor gamma (PPARg) signaling pathway (AID 743191; calls by dose curve; note: nearly all actives have a fitted effect of over 30% in size; note: potency is the fitted concentration of half-maximal effect)
How it was run: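 GeneBLAzer PPARg UAS-bla HEK293H cells carrying a UAS-driven beta-lactamase reporter were plated at 3000 cells/well, preincubated 5 h at 37C, then given compound for 17 h at 37C; LiveBLAzer B/G FRET substrate was read after 1 h at room temperature.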

[6] = qHTS assay for small molecule agonists of the antioxidant response element (ARE) signaling pathway (AID 743202; active = well fitted activation curve with a large enough effect in the signal ratio in the repeat runs, not every such curve was filed as active; the % refers to the signal ratio; note: potency is the fitted concentration of half-maximal effect)
How it was run: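 Following a 16 h, 37 C exposure of reporter HepG2 cells (ARE-driven beta-lactamase, 2,000 cells/well) to compounds, FRET substrate was applied for 2 h at room temperature and fluorescence intensity recorded.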

[7] = qHTS assay for small molecule agonists of the antioxidant response element (ARE) signaling pathway - cell viability counter screen (AID 743203; calls by dose curve; note: nearly all actives have a fitted effect of over 55% in size; note: potency is the fitted concentration of half-maximal effect)
How it was run: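 Viability counter screen: CellTiter-Glo luminescence, read after 30 min at room temperature, in ARE-bla HepG2 wells. Compound exposure lasted 16 h at 37C/5% CO2, following a 5 h pre-incubation of the cells after plating.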

[8] = qHTS assay for small molecule activators of the heat shock response signaling pathway - cell viability counter screen (AID 743209); note: nearly all actives have a fitted effect of over 50% in size; note: potency is the fitted concentration of half-maximal effect
How it was run: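 Cytotoxicity counter screen run in the same wells as the heat-shock bla reporter assay: HeLa HSE-bla cells, 5 h compound exposure at 37 C, viability read by CellTiter-Glo luminescence.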

[9] = qHTS assay for small molecule activators of the heat shock response signaling pathway (AID 743210; active = well fitted activation curve with a large enough effect in the signal ratio in the repeat runs, with a control signal flat, not every such curve was filed as active; the % refers to the signal ratio; note: series mostly up to about 63 µM)
How it was run: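 Heat shock element–beta-lactamase HeLa reporter cells; qHTS with compounds for 5 h at 37 C; detection by FRET substrate fluorescence after 2.5 h at RT.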

[10] = qHTS assay to identify small molecule agonists of the peroxisome proliferator-activated receptor delta (PPARd) signaling pathway - cell viability counter screen (AID 743211); note: nearly all actives have a fitted effect of over 55% in size; note: potency is the fitted concentration of half-maximal effect
How it was run: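 PPARd-bla HEK293H cells (3000/well) were pre-incubated 5 h at 37 C, then exposed to compound for 17 h at 37 C. After 2 h with LiveBLAzer substrate, CellTiter-Glo was added to the same wells; luminescence read after 30 min at room temperature.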

[11] = molecular target: Peroxisome proliferator-activated receptor delta (Homo sapiens) (UniProt Q03181); experiment: qHTS assay to identify small molecule agonists of the peroxisome proliferator-activated receptor delta (PPARd) signaling pathway (AID 743212; calls by dose curve)
How it was run: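 Beta-lactamase reporter read by fluorescence (LiveBLAzer B/G FRET, 2 h, room temperature). Test agents, in DMSO, incubated at 37 C with PPARd-bla HEK293H cells.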

[12] = molecular target: Peroxisome proliferator-activated receptor delta (Homo sapiens) (UniProt Q03181); experiment: qHTS assay to identify small molecule antagonists of the peroxisome proliferator-activated receptor delta (PPARd) signaling pathway (AID 743215; active = well fitted inhibition curve with a large enough effect in the signal ratio in the repeat runs, not every such curve was filed as active; the % refers to the signal ratio;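 note: cells stimulated with agonist L165041 at 300 nM final during compound exposure; series mostly up to about 62 µM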)
How it was run: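 Agonist L165041 (300 nM final) added with compound to PPARd-bla HEK293H UAS-bla reporter cells; 17 h incubation at 37 C. Read-out: LiveBLAzer FRET substrate, 2 h at room temperature, fluorescence intensity.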

[13] = qHTS assay to identify small molecule antagonists of the farnesoid-X-receptor (FXR) signaling pathway - cell viability counter screen (AID 743221; active = well fitted cell-killing curve with a large enough effect in the repeat runs, not every such curve was filed as active; note: nearly all actives have a fitted effect of over 50% in size; note: potency is the fitted concentration of half-maximal effect)
How it was run: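 GeneBLAzer FXR-UAS-bla HEK 293T cells, compound plus chenodeoxycholic acid (50 uM final), 16 h at 37 C. CellTiter-Glo added to the same wells after the beta-lactamase read; luminescence read after 30 min at room temperature as viability.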

[14] = molecular target: Vitamin D3 receptor (Homo sapiens) (UniProt P11473); experiment: qHTS assay to identify small molecule agonists of the vitamin D receptor (VDR) signaling pathway (AID 743222; calls by dose curve)
How it was run: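 Agonist mode, beta-lactamase reporter: fluorescence from LiveBLAzer B/G FRET substrate (2 h, room temperature) read after 16 h compound treatment at 37 C of VDR-bla cells, which were pre-incubated 4 h after seeding.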

[15] = molecular target: Vitamin D3 receptor (Homo sapiens) (UniProt P11473); experiment: qHTS assay to identify small molecule antagonists of the vitamin D receptor (VDR) signaling pathway (AID 743223; active = well fitted inhibition curve with a large enough effect in the signal ratio in the repeat runs, not every such curve was filed as active; the % refers to the signal ratio)
How it was run: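 VDR-bla cells were treated with compound plus 3 nM final 1alpha,25-dihydroxyvitamin D3 for 16 h at 37C. Beta-lactamase reporter read by B/G FRET substrate fluorescence after 2 h at room temperature. qHTS format.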

[16] = qHTS assay to identify small molecule antagonists of the peroxisome proliferator-activated receptor gamma (PPARg) signaling pathway - cell viability counter screen (AID 743194); conditions: Potency: co-treated with 50 nM rosiglitazone unless noted; note: nearly all actives have a fitted effect of over 55% in size; note: potency is the fitted concentration of half-maximal effect
How it was run: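 PPARg-UAS-bla HEK293H cells were plated, rested 5 h at 37 C, then treated with compounds plus rosiglitazone (50 nM final) for 17 h at 37 C; viability was then read by CellTiter-Glo luminescence after 30 min at room temperature.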

[17] = qHTS assay to identify small molecule antagonists of the peroxisome proliferator-activated receptor delta (PPARd) signaling pathway - cell viability counter screen (AID 743213); note: nearly all actives have a fitted effect of over 50% in size
How it was run: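 In this counter screen, HEK293H cells carrying a UAS-beta-lactamase reporter are co-treated with test compounds and 300 nM L165041 (final) for 17 h at 37 C; cell viability is quantified by CellTiter-Glo luminescence.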

[18] = qHTS assay to identify small molecule agonists of the farnesoid-X-receptor (FXR) signaling pathway - cell viability counter screen (AID 743218); note: nearly all actives have a fitted effect of over 45% in size
How it was run: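 Viability counter screen in the same wells: CellTiter-Glo luminescence, 30 min room-temperature incubation, measured after the beta-lactamase read. Cells were GeneBLAzer FXR-UAS-bla HEK 293T, compound-treated 16 h at 37C.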

[19] = molecular target: Bile acid receptor (Homo sapiens) (UniProt Q96RI1); experiment: qHTS assay to identify small molecule agonists of the farnesoid-X-receptor (FXR) signaling pathway (AID 743220; active = well fitted activation curve with a large enough effect in the signal ratio in the repeat runs, not every such curve was filed as active; the % refers to the signal ratio)
How it was run: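 FXR-UAS-bla HEK 293T cells carrying a UAS-driven beta-lactamase reporter were plated for 5 h at 37C/5% CO2, then exposed to DMSO-dissolved Tox21 10K compounds for 16 h at 37C. A LiveBLAzer B/G FRET substrate was loaded for 2 h at room temperature before fluorescence reading.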

[20] = molecular target: Bile acid receptor (Homo sapiens) (UniProt Q96RI1); experiment: qHTS assay to identify small molecule antagonists of the farnesoid-X-receptor (FXR) signaling pathway (AID 743217; active = well fitted inhibition curve with a large enough effect in the signal ratio in the repeat runs, not every such curve was filed as active; the % refers to the signal ratio)
How it was run: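 Antagonist mode: chenodeoxycholic acid at 50 uM final stimulates a UAS-driven beta-lactamase reporter in HEK 293T FXR-bla cells during 16 h, 37C compound exposure. Read-out is FRET substrate fluorescence after 2 h at room temperature.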

Sequence of Vitamin D3 receptor (Homo sapiens) (P11473 whole entry, looked up): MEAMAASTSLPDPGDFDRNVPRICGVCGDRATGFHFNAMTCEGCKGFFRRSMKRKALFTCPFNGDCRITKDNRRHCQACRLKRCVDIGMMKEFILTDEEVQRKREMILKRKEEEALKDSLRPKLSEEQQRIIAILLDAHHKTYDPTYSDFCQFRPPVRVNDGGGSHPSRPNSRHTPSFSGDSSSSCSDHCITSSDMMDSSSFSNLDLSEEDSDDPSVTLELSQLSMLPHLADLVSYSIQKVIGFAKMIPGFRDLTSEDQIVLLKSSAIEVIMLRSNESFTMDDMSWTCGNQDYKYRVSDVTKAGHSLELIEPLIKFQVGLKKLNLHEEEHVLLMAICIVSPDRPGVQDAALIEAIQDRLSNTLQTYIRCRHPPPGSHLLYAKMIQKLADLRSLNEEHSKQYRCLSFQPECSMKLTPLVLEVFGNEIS
Sequence of Peroxisome proliferator-activated receptor gamma (Homo sapiens) (P37231 whole entry, looked up): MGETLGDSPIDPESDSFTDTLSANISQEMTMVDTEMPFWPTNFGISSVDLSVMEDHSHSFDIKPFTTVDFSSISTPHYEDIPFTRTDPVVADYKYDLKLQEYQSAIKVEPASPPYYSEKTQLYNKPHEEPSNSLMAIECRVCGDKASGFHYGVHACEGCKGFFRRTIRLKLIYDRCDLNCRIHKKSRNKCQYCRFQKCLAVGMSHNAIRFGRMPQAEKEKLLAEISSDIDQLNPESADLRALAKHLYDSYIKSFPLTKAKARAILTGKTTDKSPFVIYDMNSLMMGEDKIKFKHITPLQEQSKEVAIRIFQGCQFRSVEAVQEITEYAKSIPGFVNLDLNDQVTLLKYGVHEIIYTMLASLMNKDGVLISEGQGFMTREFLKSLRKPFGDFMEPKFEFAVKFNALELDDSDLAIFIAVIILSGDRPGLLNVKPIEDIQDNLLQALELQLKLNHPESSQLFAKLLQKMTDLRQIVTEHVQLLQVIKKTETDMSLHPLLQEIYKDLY
Sequence of Peroxisome proliferator-activated receptor delta (Homo sapiens) (Q03181 whole entry, looked up): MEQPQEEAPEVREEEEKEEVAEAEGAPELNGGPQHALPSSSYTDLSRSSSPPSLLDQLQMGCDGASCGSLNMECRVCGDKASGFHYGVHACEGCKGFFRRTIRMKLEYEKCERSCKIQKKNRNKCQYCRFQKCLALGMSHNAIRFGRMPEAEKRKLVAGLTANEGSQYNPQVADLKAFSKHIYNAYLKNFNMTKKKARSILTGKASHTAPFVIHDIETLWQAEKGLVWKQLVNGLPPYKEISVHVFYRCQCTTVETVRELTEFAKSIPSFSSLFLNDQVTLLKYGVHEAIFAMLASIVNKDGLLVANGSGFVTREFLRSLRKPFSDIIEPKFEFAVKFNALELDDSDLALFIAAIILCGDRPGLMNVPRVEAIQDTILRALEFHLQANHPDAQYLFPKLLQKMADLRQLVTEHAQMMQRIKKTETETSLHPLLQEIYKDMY
Sequence of Aryl hydrocarbon receptor (Homo sapiens) (P35869 whole entry, looked up): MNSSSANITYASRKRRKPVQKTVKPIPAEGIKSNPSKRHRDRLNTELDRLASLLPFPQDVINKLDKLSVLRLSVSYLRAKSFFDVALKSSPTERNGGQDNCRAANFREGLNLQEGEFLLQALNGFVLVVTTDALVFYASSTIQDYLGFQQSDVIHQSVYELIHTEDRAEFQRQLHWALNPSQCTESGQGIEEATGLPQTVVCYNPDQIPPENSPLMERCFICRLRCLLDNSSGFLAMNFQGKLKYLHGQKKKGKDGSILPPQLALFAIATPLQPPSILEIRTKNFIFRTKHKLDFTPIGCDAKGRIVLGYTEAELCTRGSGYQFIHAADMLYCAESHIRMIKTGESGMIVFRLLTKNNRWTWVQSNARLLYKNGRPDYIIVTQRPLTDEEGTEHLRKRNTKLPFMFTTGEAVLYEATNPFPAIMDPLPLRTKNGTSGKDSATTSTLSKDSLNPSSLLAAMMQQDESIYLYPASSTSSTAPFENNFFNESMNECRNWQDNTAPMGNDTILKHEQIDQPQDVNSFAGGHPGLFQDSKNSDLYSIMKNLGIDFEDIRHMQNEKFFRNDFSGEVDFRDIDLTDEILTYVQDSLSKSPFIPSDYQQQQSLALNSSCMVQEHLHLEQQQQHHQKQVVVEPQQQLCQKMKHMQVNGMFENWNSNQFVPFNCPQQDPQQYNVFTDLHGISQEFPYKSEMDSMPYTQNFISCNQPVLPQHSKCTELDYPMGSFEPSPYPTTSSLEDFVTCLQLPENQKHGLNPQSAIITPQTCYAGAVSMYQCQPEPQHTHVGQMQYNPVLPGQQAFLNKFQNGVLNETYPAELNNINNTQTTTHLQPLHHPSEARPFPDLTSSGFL
Sequence of Bile acid receptor (Homo sapiens) (Q96RI1 whole entry, looked up): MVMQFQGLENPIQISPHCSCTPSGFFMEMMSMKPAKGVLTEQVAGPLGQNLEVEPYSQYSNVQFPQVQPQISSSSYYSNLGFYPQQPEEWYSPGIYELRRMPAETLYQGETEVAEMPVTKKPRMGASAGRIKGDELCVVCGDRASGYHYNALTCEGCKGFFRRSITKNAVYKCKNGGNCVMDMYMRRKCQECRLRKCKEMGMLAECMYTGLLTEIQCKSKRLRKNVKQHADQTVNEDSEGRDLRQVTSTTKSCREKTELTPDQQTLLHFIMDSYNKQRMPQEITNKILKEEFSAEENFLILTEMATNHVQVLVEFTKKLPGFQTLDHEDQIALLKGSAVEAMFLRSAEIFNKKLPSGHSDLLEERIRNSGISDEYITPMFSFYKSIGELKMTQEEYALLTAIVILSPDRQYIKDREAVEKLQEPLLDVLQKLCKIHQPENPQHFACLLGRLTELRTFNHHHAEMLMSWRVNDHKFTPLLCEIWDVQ

SMILES: CC(C)C(=O)OCC(C)(C)C(OC(=O)C(C)C)C(C)C (centres undefined)
- Potency [1]: inactive
- Potency [2]: inactive
- Potency [3]: inactive
- Potency [4]: inactive
- Potency [5]: inactive
- Potency [6]: inactive
- Potency [7]: inactive
- Potency [8]: 24.8 µM (active) and inactive
- Potency [9]: inactive
- Potency [10]: inactive
- Potency [11]: inactive
- Potency [12]: inactive
- Potency [13]: inactive
- outcome [14]: inactive
- outcome [15]: inactive

SMILES: CN(C)c1ccc(C(=O)c2ccc(N(C)C)cc2)cc1
- Potency [1]: inactive
- Potency [2]: 428 nM (active) and 3.86 µM (active)
- Potency [16]: inactive
- Potency [7]: inactive
- Potency [8]: inactive
- Potency [9]: inactive
- Potency [17]: inactive
- Potency [18]: inactive
- outcome [19]: inactive
- Potency [13]: inactive
- outcome [14]: inactive

SMILES: CCCCOCCOP(=O)(OCCOCCCC)OCCOCCCC
- Potency [1]: inactive
- Potency [3]: inactive
- Potency [4]: inactive
- Potency [5]: inactive
- Potency [8]: inactive
- Potency [9]: inactive
- Potency [11]: inactive
- Potency [12]: inactive
- Potency [18]: inactive
- Potency [13]: inactive
- outcome [14]: inactive
- outcome [15]: inactive

SMILES: N#CCCCl
- Potency [3]: inactive
- Potency [6]: inactive
- Potency [8]: inactive
- Potency [9]: inactive
- Potency [10]: inactive
- Potency [17]: inactive
- Potency [13]: inactive
- outcome [14]: inactive
- outcome [15]: inactive

SMILES: Nc1ccncc1
- Potency [1]: inactive
- Potency [2]: inactive
- Potency [3]: inactive
- Potency [16]: inactive
- Potency [6]: inactive
- Potency [7]: inactive
- Potency [8]: inactive
- Potency [10]: inactive
- Potency [11]: inactive
- Potency [12]: inactive
- Potency [13]: inactive
- outcome [14]: inactive
- outcome [15]: inactive

SMILES: C#CCOS(=O)OC1CCCCC1Oc1ccc(C(C)(C)C)cc1 (centres undefined)
- Potency [1]: 21.7 µM (active) and 6.86 µM (active)
- Potency [2]: inactive
- Potency [3]: inactive
- Potency [5]: 43.6 µM (active)
- Potency [16]: 2.45 µM (active)
- Potency [6]: 970 nM (active) and 1.72 µM (active)
- Potency [7]: inactive
- Potency [8]: inactive
- Potency [9]: inactive
- Potency [10]: inactive and 24.5 µM (active)
- Potency [11]: inactive
- Potency [12]: inactive
- Potency [20]: inactive
- Potency [18]: inactive
- outcome [19]: inactive
- Potency [13]: inactive

SMILES: Cc1ccc(N)c(N)c1
- Potency [3]: inactive
- Potency [16]: inactive
- Potency [6]: 8.66 µM (active) and 10.9 µM (active)
- Potency [8]: inactive
- Potency [10]: inactive
- Potency [18]: inactive
- Potency [13]: inactive
- outcome [14]: inactive
- outcome [15]: inactive

SMILES: Cc1cc(C)cc(C)c1
- Potency [3]: inactive
- Potency [16]: inactive
- Potency [6]: inactive
- Potency [7]: inactive
- Potency [8]: inactive
- Potency [9]: inactive
- Potency [10]: inactive
- Potency [13]: inactive
- outcome [14]: inactive
- outcome [15]: inactive

SMILES: CC(C)c1ccc(CO)cc1
- Potency [1]: inactive
- Potency [3]: inactive
- Potency [4]: inactive
- Potency [16]: inactive
- Potency [6]: inactive
- Potency [7]: inactive
- Potency [8]: inactive
- Potency [9]: inactive
- Potency [10]: inactive
- Potency [11]: inactive
- Potency [17]: inactive
- Potency [20]: inactive
- Potency [18]: inactive
- outcome [19]: inactive
- Potency [13]: inactive
- outcome [14]: inactive
- outcome [15]: inactive

SMILES: O=Cc1ccco1
- Potency [1]: inactive
- Potency [2]: inactive
- Potency [3]: inactive
- Potency [16]: inactive
- Potency [6]: inactive
- Potency [7]: inactive
- Potency [8]: inactive
- Potency [9]: inactive
- Potency [10]: inactive
- Potency [11]: inactive
- Potency [12]: inactive
- Potency [18]: inactive
- Potency [13]: inactive
- outcome [14]: inactive
- outcome [15]: inactive

SMILES: CCOc1cc(C=O)ccc1O
- Potency [3]: inactive
- Potency [16]: inactive
- Potency [6]: inactive
- Potency [8]: inactive
- Potency [9]: inactive
- Potency [10]: inactive
- Potency [11]: inactive
- Potency [17]: inactive
- Potency [12]: inactive
- Potency [18]: inactive
- Potency [13]: inactive
- outcome [14]: inactive
- outcome [15]: inactive

SMILES: CC(C)(c1cc(Cl)c(O)c(Cl)c1)c1cc(Cl)c(O)c(Cl)c1
- Potency [1]: inactive
- Potency [2]: inactive
- Potency [3]: inactive
- Potency [6]: 15.4 µM (active) and 19.3 µM (active)
- Potency [8]: inactive
- Potency [11]: inactive
- Potency [17]: inactive
- Potency [12]: inactive
- Potency [18]: inactive
- Potency [13]: inactive
- outcome [14]: inactive
- outcome [15]: inactive

SMILES: Oc1cc(Cl)ccc1Oc1ccc(Cl)cc1Cl
- Potency [1]: inactive and 22.2 µM (active)
- Potency [2]: inactive and 21 µM (active)
- Potency [4]: inactive
- Potency [16]: 6.31 µM (active)
- Potency [7]: 27.9 µM (active)
- Potency [8]: 30.7 µM (active) and 29.8 µM (active)
- Potency [10]: 20 µM (active) and 15 µM (active)
- Potency [11]: inactive
- Potency [12]: inactive
- Potency [13]: 56.2 µM (active)
- outcome [14]: inactive
- outcome [15]: inactive
